The source of these data is the supplement of paper PMC6555819.

For the assay, the system named is VDR:RXRa (NR concentration 270 nM, RXRa partner concentration 90 nM). The assay is described as follows: PBM binding z-score (relative to random genomic background probes); higher = stronger binding; sequences stand for … in GC…GCGATTGACAGCGTAGAATGAAGG
How it is done: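 Protein-binding microarray (Agilent 4x180K custom design, double-stranded 60-nt probes: 5' GC cap, 34-nt variable region, 24-nt constant primer region; full probe sequence given). Purified or IVT nuclear receptor:RXRα heterodimers (3:1 NR:RXRα, mostly 270:90 nM) or homodimers were incubated for 1 h in PBS with 2% milk and no ligand, then detected with Alexa488 antibodies. Fluorescence from o1-orientation probes (~5 replicates averaged) was converted to z-scores against 500 random hg19 background probes. Variable regions are seed direct-repeat (DR0–DR5) sites, all their single-nucleotide variants and half-site ablations.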
In turn, TCGAGTAGGTTAGGGGCAGTCAGAATGGCGTCGA showed a PBM binding z-score of 0.0468.

ATATGTAGCTTAGCTGGGGTCATTCAGACTAGGC gave a PBM binding z-score of 4.78.

CCTACTTGGCCAAGGTCATTGATCAGTCAAAGCA came in with a PBM binding z-score of 3.78.

CCTACTGGGCCAAAAAGGTCATTGAAGCCGATAA had a PBM binding z-score of 4.54.

In turn, ACTATTAGTTGACTTAGTGCAACCGATACGACGC yielded a PBM binding z-score of 0.264.

As for CGAACTAGGTCAGAACAGGTCAGTGAAGGATGAT, the PBM binding z-score worked out at 2.68.

Take CCGACTGGGGCAAAGTTACCATAACGCACAGCCA: the PBM binding z-score was -0.545.

The sequence AGAATGAGGTTACCAAAGCTCAGGGAAACGCTTG yielded a PBM binding z-score of 0.99.

TGGAGTAGGTTAGGGGCATTCAGAATGGCGTCGA: the PBM binding z-score stood at 1.05.

ATCTCTAAGTAAAGTTCAGTGAAAGATCGATAGA registered a PBM binding z-score of 1.67.

ATCTCTAGGTAAAGTTCAGTGATAGATCGATAGA returned a PBM binding z-score of 1.47.

Sequence AGAACGAGGGCAATGAGTTGATATCACGGGTGGC came in with a PBM binding z-score of 5.09.

Sequence AGAATGAGGTTAAGATGAGGGAAACAGAATACAT had a PBM binding z-score of 1.43.

Take GCATATAGGTAATACAAGGTGAAAATCCGATTGT: the PBM binding z-score was 0.212.

The sequence TCTTGTAGATCAAAGGGTAAGAAAGCCGAAGCCT displayed a PBM binding z-score of 0.126.

As for CTCGAAAGGTCGTGCTCCGGTGAGTATACCAAAC, the PBM binding z-score worked out at 3.48.

For CCTAGTTGGTCAATGTCACACACGCTATAGGTAC, the PBM binding z-score stood at 0.974.

CCTTACGGGTCACTGACAGGGTATAGCATTTGGA had a PBM binding z-score of 3.15.

In the case of CCTCGGAGGAAAGAAGGTCAGAGCTGTCCGCTTT, the PBM binding z-score stood at 1.09.

For TCTAGTTGGTCAATGGTCACACACTCGAAATGCG, the PBM binding z-score stood at 0.851.

Turning to AAAACGAGGGCACGCTGAGTTGATAGCAGAGTAG, the PBM binding z-score is 2.53.

In turn, CAAACTAGTTCAAAGGTCAAAGTCGAGCCAACCA had a PBM binding z-score of 6.02.

In turn, CGTCCACGGTCAGCAGGTCAGTGAAAGCGACGTG gave a PBM binding z-score of 0.107.

Turning to TCATATAGGTAATATAGGTGAAAGTCGGCATCTA, the PBM binding z-score worked out at 0.836.

Consider ATCTCTAGCTAACAAGTTCAGTGAAAGAGAGGAC, for which the PBM binding z-score stood at 1.64.

Sequence TCACCAAGGTGAAAGGTCGTTGATGCACGCCTTG registered a PBM binding z-score of 3.17.

CCTGCTAAGTCAATGGTCAGCTAAAGCAGCTCGC: the PBM binding z-score is -0.304.

In turn, TCTTGTAGATCAATAGAGGGTAAGAAAGTGCGCT yielded a PBM binding z-score of 0.717.

ATCGAAATGTCGAAGGTGAGTATACCCACCCGAA registered a PBM binding z-score of -0.0982.

As for ACTAGCAGGCCAAGTTTGGGTAACTCAAACAAAG, the PBM binding z-score was -0.517.

Consider CGACCGAGGGCATGAGTTGATAGCAAATGCCGAT, for which the PBM binding z-score turned out to be 1.3.

Sequence CGAACGATGGCATGAGTTGATAGCAAATGCCGAT yielded a PBM binding z-score of -0.111.

Take CAAACTAGGTCAAATGTCAAAGTCGAGCCAACCA: the PBM binding z-score was found to be 3.1.

TTACCAAGGTGAAAGGTCGTTCATGCACGCCTTG came in with a PBM binding z-score of 3.53.

CAAACTAGGTCAATGTCAAAGTCGGTTTGTGCCA gave a PBM binding z-score of 1.58.

TCTCGGAGGACACGAACGTCAGAGCTTTCCAGAG yielded a PBM binding z-score of -0.0912.

TATACAGGGTCAAAGGCCGGAGTACGAATGTCGA came in with a PBM binding z-score of 4.5.

Turning to CAAACTAGGTAAAAGGTCAAAGTCGAGCCAACCA, the PBM binding z-score was 4.86.

CCTGGTAGGTCATGGTCAGCTAATCTACAGTATG registered a PBM binding z-score of 1.89.

With ACAGACAGGTGAGTGAAGGAAACTCAGCTGGACG, the PBM binding z-score was -0.816.
